Molecules are shown by their SMILES. Counter-ions that a name gives are not always drawn. In all, about 1,500 compounds went through this assay and about 30 (2%) showed activity. Only a selection was taken, and actives are over-represented in it overall. Unmarked numbers belong to inactive results.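 The calls were made as follows: active = robust z-score below -2; a few such results were not called.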

For this experiment, the system named is optoTopBP1 Flp-In 293 T-REx (HEK293) cells. The experiment in a line: light-induced TopBP1 condensate (nuclear foci) count, plate-normalised robust z-score vs non-control wells; higher = more TopBP1 condensates (negative = condensation inhibitor), active = hit call of the paper. The conditions noted are these: 10 µM; incubation time 2 h.
On to `CC[N+](C)(CC)CCC[n+]1c(-c2ccccc2)c2cc(N)ccc2c2ccc(N)cc21` [Propidium iodide], for which the “light-induced TopBP1 condensate (z-score)” value was -3.58 (active). With `CC(=O)O[C@H]1C[C@@H]2CC[C@@H]3[C@H](CC[C@@]4(C)[C@H]3C[C@H]([N+]3(C)CCCCC3)[C@@H]4OC(C)=O)[C@@]2(C)C[C@@H]1N1CCCCC1` [Vecuronium bromide], the “light-induced TopBP1 condensate (z-score)” value is 0.392. Consider `O=C(O)CCNC(=O)c1ccccc1` [Betamipron], for which the “light-induced TopBP1 condensate (z-score)” value is -0.17. `COc1c(O)cc2c(c1O)[C@@H]1O[C@H](CO)[C@@H](O)[C@H](O)[C@H]1OC2=O` [Bergenin]: the “light-induced TopBP1 condensate (z-score)” value was -0.755. On to `CC(C(=O)O)c1cccc(Oc2ccccc2)c1` (stereo not drawn) [Fenoprofen calcium salt dihydrate], for which the “light-induced TopBP1 condensate (z-score)” value is 0.527. Take `CCN(CC)C(=S)SSC(=S)N(CC)CC` [Disulfiram]: the “light-induced TopBP1 condensate (z-score)” value is -4.41 (active). Consider `Cc1ccc(C(=O)c2cc(O)c(O)c([N+](=O)[O-])c2)cc1` [Tolcapone], for which the “light-induced TopBP1 condensate (z-score)” value is -0.692. As to `CC=CC(=O)N(CC)c1ccccc1C` [Crotamiton], the “light-induced TopBP1 condensate (z-score)” value was -1.09.

In the case of `CC(=O)OCC(=O)[C@@]12OC3(CCCC3)O[C@@H]1C[C@H]1[C@@H]3CCC4=CC(=O)C=C[C@]4(C)[C@@]3(F)[C@@H](O)C[C@@]12C` [Amcinonide], the “light-induced TopBP1 condensate (z-score)” value was 0.776.

As for `CCOC(=O)[C@H](CCc1ccccc1)N[C@@H](C)C(=O)N(CC(=O)O)C1Cc2ccccc2C1` [Delapril Hydrochloride], the “light-induced TopBP1 condensate (z-score)” value was 0.988.

In the case of `CC(COc1ccccc1)NC(C)C(O)c1ccc(O)cc1` (centres undefined) [Isoxsuprine hydrochloride], the “light-induced TopBP1 condensate (z-score)” value is -0.14.

In the case of `COc1cccc(CCc2ccccc2OCC(CN(C)C)OC(=O)CCC(=O)O)c1` (centres undefined) [Sarpogrelate hydrochloride], the “light-induced TopBP1 condensate (z-score)” value is 0.789. `Cc1nccn1CC1CCc2c(c3ccccc3n2C)C1=O` (stereo not drawn) [Ondansetron Hydrochloride]: the “light-induced TopBP1 condensate (z-score)” value is 1.05. As for `OCCOCCN1CCN(C2=Nc3ccccc3Sc3ccccc32)CC1` [Quetiapine hemifumarate], the “light-induced TopBP1 condensate (z-score)” value was 0.443. As for `CC(=O)OCC(=O)[C@@]1(O)[C@H](C)C[C@H]2[C@@H]3CCC4=CC(=O)C=C[C@]4(C)[C@@]3(F)[C@@H](O)C[C@@]21C` [Dexamethasone acetate], the “light-induced TopBP1 condensate (z-score)” value was 0.214.

With `CC(C)(CO)[C@@H](O)C(=O)NCCC(=O)NCCSSCCNC(=O)CCNC(=O)[C@H](O)C(C)(C)CO` [Pantethine], the “light-induced TopBP1 condensate (z-score)” value was 0.505. For the compound `CNCCC=C1c2ccccc2C=Cc2ccccc21` [Norcyclobenzaprine], the “light-induced TopBP1 condensate (z-score)” value was -0.386.

Regarding `CC(C)(C)NCC(O)CSc1nc(-c2ccc(C(N)=O)s2)cs1` (centres undefined) [Arotinolol hydrochloride], the “light-induced TopBP1 condensate (z-score)” value was -0.455. In the case of `NC(=O)c1cc[n+](CC2=C(C(=O)[O-])N3C(=O)[C@@H](NC(=O)[C@@H](c4ccccc4)S(=O)(=O)O)[C@H]3SC2)cc1` [Cefsulodin sodium salt], the “light-induced TopBP1 condensate (z-score)” value is 0.128. For `CN(C)CC/C=C1/c2ccccc2COc2ccc(CC(=O)O)cc21` [Olopatadine hydrochloride] the value was 0.52; for `O=C(CCCl)NCc1ccccc1` [Beclamide], 0.736. Under `CCCOc1ccc2[nH]c(NC(=O)OC)nc2c1` [Oxibendazol] stands -3.01 (active); under `CC(C)CN(C[C@@H](O)[C@H](Cc1ccccc1)NC(=O)O[C@H]1CCOC1)S(=O)(=O)c1ccc(N)cc1` [Amprenavir], 1.18. In the case of `C[C@@H]1C[C@H]2[C@@H]3C[C@H](F)C4=CC(=O)C=C[C@]4(C)[C@@]3(F)[C@@H](O)C[C@]2(C)[C@@]1(O)C(=O)COC(=O)C(C)(C)C` [Flumethasone pivalate], the “light-induced TopBP1 condensate (z-score)” value was -0.352. For the compound `CCOC(=O)C1=C(COCCN)NC(C)=C(C(=O)OC)C1c1ccccc1Cl` (centres undefined) [Amlodipine], the “light-induced TopBP1 condensate (z-score)” value was -1.57. Turning to `Cc1nc2ccccc2n1Cc1ccc(Cl)cc1` [Chlormidazole], the “light-induced TopBP1 condensate (z-score)” value was -0.19.

Turning to `CCN(CC)C(=O)Nc1ccc(OCC(O)CNC(C)(C)C)c(C(C)=O)c1` (stereo not drawn) [Celiprolol hydrochloride], the “light-induced TopBP1 condensate (z-score)” value is -0.488. `CCN(CC)CCCC(C)Nc1c2ccc(Cl)cc2nc2ccc(OC)cc12` (centres undefined) [Quinacrine dihydrochloride hydrate]: the “light-induced TopBP1 condensate (z-score)” value is -3.15 (active).

For `COCC(=O)O[C@]1(CCN(C)CCCc2nc3ccccc3[nH]2)CCc2cc(F)ccc2[C@@H]1C(C)C` [Mibefradil], the “light-induced TopBP1 condensate (z-score)” value was -2.07 (active). `Cc1cc(C(C)(C)CC(C)(C)C)ccc1OCCOCC[N+](C)(C)Cc1ccccc1` [Methyl benzethonium chloride]: the “light-induced TopBP1 condensate (z-score)” value was -0.593. As for `O=C1[C@H]2CCCC[C@H]2C(=O)N1CCCCN1CCN(c2nsc3ccccc23)CC1` [Perospirone], the “light-induced TopBP1 condensate (z-score)” value is -0.904. Consider `N=c1ccn2c(n1)O[C@H]1[C@H](O)[C@@H](CO)O[C@H]12` [Ancitabine hydrochloride], for which the “light-induced TopBP1 condensate (z-score)” value was -2.02 (active). Take `CC(C)NC(=N)NC(=N)Nc1ccc(Cl)cc1` [Proguanil hydrochloride]: the “light-induced TopBP1 condensate (z-score)” value is -0.256. For the compound `O=C(Oc1cccc2cccnc12)c1ccccc1` [Benzoxiquine], the “light-induced TopBP1 condensate (z-score)” value is -0.428.

Turning to `C#C[C@]1(O)CC[C@H]2[C@@H]3CCC4=CCCC[C@@H]4[C@H]3CC[C@@]21C` [Lynestrenol], the “light-induced TopBP1 condensate (z-score)” value is 1.39. As for `Oc1ccc(OCc2ccccc2)cc1` [Monobenzone], the “light-induced TopBP1 condensate (z-score)” value is -2.29 (active). For `Nc1nc(=S)c2ncn([C@@H]3O[C@H](CO)[C@@H](O)[C@H]3O)c2[nH]1` [Thioguanosine] the value was 1.17. For `CCC[C@@H]1C[C@@H](C(=O)N[C@@H]([C@H]2O[C@H](SC)[C@H](O)[C@@H](O)[C@H]2O)[C@H](C)Cl)N(C)C1` [Clindamycin hydrochloride], the “light-induced TopBP1 condensate (z-score)” value was 0.556.

As for `N[C@@H]1CCCCN(c2c(F)cc3c(=O)c(C(=O)O)cn(C4CC4)c3c2Cl)C1` [Besifloxacin hydrochloride], the “light-induced TopBP1 condensate (z-score)” value is -0.0694. For `CC1(C)O[C@@H]2C[C@H]3[C@@H]4CCC5=CC(=O)C=C[C@]5(C)[C@H]4[C@@H](O)C[C@]3(C)[C@]2(C(=O)CO)O1` [Desonide], the “light-induced TopBP1 condensate (z-score)” value is -0.951. Turning to `OC(c1cc(C(F)(F)F)nc2c(C(F)(F)F)cccc12)C1CCCCN1` (centres undefined) [Mefloquine hydrochloride], the “light-induced TopBP1 condensate (z-score)” value is -1.69. Under `CN1C(=O)OC(C)(C)C1=O` [Trimethadione] stands 0.285; under `CN(C)C(=O)COC(=O)Cc1ccc(OC(=O)c2ccc(NC(=N)N)cc2)cc1` [Camostat mesylate], -0.369; under `Nc1ccc2cc3ccc(N)cc3nc2c1` [Proflavine hemisulfate], -6.85 (active). Take `CCN(CC)CCCC(C)Nc1ccnc2cc(Cl)ccc12` (centres undefined) [Chloroquine diphosphate]: the “light-induced TopBP1 condensate (z-score)” value was -0.187.

Turning to `CCCCC(CC)CNC(=N)NC(=N)NCCCCCCNC(=N)NC(=N)NCC(CC)CCCC` (stereo not drawn) [Alexidine dihydrochloride], the “light-induced TopBP1 condensate (z-score)” value was -0.446. On to `Cn1cc(C(=O)[C@@H]2CCc3[nH]cnc3C2)c2ccccc21` [Ramosetron hydrochloride], for which the “light-induced TopBP1 condensate (z-score)” value was -0.549. Regarding `C[C@@H](CN1CC(=O)NC(=O)C1)N1CC(=O)NC(=O)C1` [Dexrazoxane hydrochloride], the “light-induced TopBP1 condensate (z-score)” value is -0.035. For the compound `CC(C)N1CCN(c2ccc(OCC3COC(Cn4cncn4)(c4ccc(Cl)cc4Cl)O3)cc2)CC1` (centres undefined) [Terconazole], the “light-induced TopBP1 condensate (z-score)” value is -0.114. On to `O=C1CN2Cc3c(ccc(Cl)c3Cl)N=C2N1` [Anagrelide], for which the “light-induced TopBP1 condensate (z-score)” value was -0.566. For `CC(=O)OCC(=O)[C@@]1(O)CC[C@H]2[C@@H]3CCC4=CC(=O)C=C[C@]4(C)[C@@]3(F)[C@@H](O)C[C@@]21C` [Isoflupredone acetate] the value was 0.491. Under `CC(NN)c1ccccc1` (stereo not drawn) [Mebanazine] stands 0.298; under `COc1cc(C(=O)NC2CCCNC2)cc(OC)c1OC` (stereo not drawn) [Troxipide], -0.997. With `O=C(NCCCN1CCOCC1)c1ccc(Cl)cc1` [Eprobemide], the “light-induced TopBP1 condensate (z-score)” value was 0.149. For `COC(=O)Nc1nc2cc(C(=O)c3cccs3)ccc2[nH]1` [Nocodazole], the “light-induced TopBP1 condensate (z-score)” value was -1.07.

For `CC(=O)OC[C@H]1O[C@@H](n2ncc(=O)[nH]c2=O)[C@H](OC(C)=O)[C@@H]1OC(C)=O` [Azaribine], the “light-induced TopBP1 condensate (z-score)” value is 0.84.

As for `C[C@]12CCC(=O)C=C1C=C[C@@H]1[C@@H]2CC[C@@]2(C)[C@H]1CC[C@@]21CCC(=O)O1` [Canrenone], the “light-induced TopBP1 condensate (z-score)” value is 0.252.

With `OCC(CO)N[C@H]1C[C@](O)(CO)[C@@H](O)[C@H](O)[C@H]1O` [Voglibose], the “light-induced TopBP1 condensate (z-score)” value is 1.28. As for `CCCCCCCCCCCCCCCC[N+](C)(C)CCN(Cc1ccc(OC)cc1)c1ncccn1` [Thonzonium bromide], the “light-induced TopBP1 condensate (z-score)” value is -2.49 (active).
